Consider 37 compounds from publication PMC5540273 (PLoS ONE, 2017).

SMILES strings stand for the structures.
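Note: KINOMEscan kinase panel screen.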

The subject of one assay is CAMKK1. The conditions noted are these: concentration: 1 μM, replicates: in singlicate; n = 1.
With `Cc1ccc(NC(=O)Nc2ccc(Cl)c(C(F)(F)F)c2)cc1-c1ccc(C(=O)Nc2ccncc2)cc1` [GSK1398470], the “%Inh” value was 0%.
`FC(F)(F)c1ccccc1-c1cc(-c2c[nH]nc2-c2ccccn2)ccn1` [GW679396]: the “%Inh” value is on record as 5%.
Take `COC(=O)c1cccc(NC(=O)NC2CCN(c3ccnc(Nc4ccc(F)cc4)n3)C2)c1` (centres unmarked) [GSK1379725]: the “%Inh” value is 0%.
On the same count and under the same terms, the value for `Fc1ccc(-c2nn3cccc(F)c3c2-c2ccncc2)cc1` [GW475620] was 0%.
Still for that read-out and setting: next, `Cc1ccc(NC(=O)Nc2ccc(Cl)cc2)cc1-c1ccc(C(=O)Nc2ccncc2)cc1` [GSK1398472]: 0%; `COC(=O)C(Cc1ccccc1)NC(=O)NC1CCN(c2ccnc(Nc3ccc(F)cc3)n2)C1` (centres unmarked) [GSK1379714]: 19%.
In the case of `COc1ccc(Nc2nccc(NCCNC(=O)Nc3cc(C)ccc3C)n2)cc1` [GSK1379899], the “%Inh” value came to 13%.
Turning to `Fc1ccc(-c2nc3n(c2-c2ccncc2)CCS3)cc1` [GI98581], the “%Inh” value amounted to 8%.
Still for that read-out and setting: next, `CC(=O)c1cccc(NC(=O)NC2CCN(c3ccnc(Nc4ccc(F)cc4)n3)C2)c1` (centres unmarked) [GSK1379710]: 26%; `Cc1ccc(-c2nc(Nc3ccncc3)c3ccccc3n2)s1` [GSK189015]: 0%; `O=c1cc(N2CCOCC2)nc2n(Cc3cccc(Cl)c3Cl)c3ccccc3n12` [GSK2299009]: 27%.
Take `Cc1ccccc1Cn1ccn2c(=O)cc(N3CCOCC3)nc12` [GSK2269905]: the “%Inh” value came out at 9%.
Regarding `O=C(Nc1n[nH]c2nc(-c3cccs3)c(Br)cc12)C1CCCC1` [SB-743341], the “%Inh” value is on record as 7%.
`Cn1cncc1-c1cc2c(Nc3ccc(OCc4ccccc4)cc3)ncnc2cn1` [GW281179]: the “%Inh” value was determined as 3%.
In the case of `CNc1nc(-c2ccc3c(N)n[nH]c3c2)cc(N2C[C@@H](C(=O)NC3CCCCC3)OC[C@H]2C)n1` [GSK2375584], the “%Inh” value is 21%.
Take `COc1cccc(C2=C(Nc3cc(Cl)c(O)c(Cl)c3)C(=O)NC2=O)c1` [SB-390767]: the “%Inh” value turned out to be 11%.
In the case of `Cn1cnc2c(N)ncnc21` [SKF-97623], the “%Inh” value came to 0%.
With `O=c1cc(N2CCOCC2)nc2n(Cc3ccccc3F)ccn12` [GSK2297428], the “%Inh” value is given as 5%.
Same read-out and setting: next, `COc1ccc(-c2coc3ccc(-c4nnc(C)o4)cc23)cc1`: 0%; `Cc1ccccc1-c1cc(-c2c[nH]nc2-c2ccccn2)ccn1` [GW680061]: 0%; `Nc1cccc(-c2ccc3c(N)n[nH]c3c2)n1` [GSK2192730]: 27%.
As for `CNC(=O)c1ccc(C)c(-n2c(C)cc(OCc3ccc(F)cc3F)c(Br)c2=O)c1`, the “%Inh” value was 0%.
Same read-out and setting: the value for `O=C(Nc1n[nH]c2nc(-c3ccco3)c(Br)cc12)C1CCN(Cc2ccccc2)C1.O=C(O)[C@H](O)[C@@H](O)C(=O)O` (centres unmarked) [SB-742034] was 20%; that for `NS(=O)(=O)c1cccc(N/C=C2\C(=O)Nc3ccc(S(=O)(=O)Cc4c(Cl)cccc4Cl)cc32)c1` [GSK398099] was 72%; that for `c1ccc(-c2ccnc3[nH]ccc23)cc1` [SB-693578] was 10%.
With `CNc1nc(-c2ccc3c(N)n[nH]c3c2)cc(N2C[C@@H](C(=O)Nc3ccccc3)CC[C@H]2C)n1` [GSK2298859], the “%Inh” value is listed as 21%.
Turning to `COC(=O)c1cccc(NC(=O)NC2CCN(c3ccnc(Nc4ccc(OC)cc4)n3)C2)c1` (centres unmarked) [GSK1379746], the “%Inh” value is recorded as 0%.
On to `COc1ccc(Nc2nccc(-c3ccc(NC(=O)c4cc5cc(F)ccc5[nH]4)cc3)n2)cc1` [GSK1229496], for which the “%Inh” value turned out to be 0%.
With `Cl.Cl.Cl.N#Cc1ccc(CCNc2nccc(-c3cccc(CN4CCNCC4)c3)n2)cc1` [GSK2137462], the “%Inh” value is listed as 35%.
On the same count and under the same terms, the value for `O=C(Nc1n[nH]c2cc(-c3ccsc3)ccc12)C1CC1` [SB-732932] was 9%; that for `COc1ccc(Nc2nccc(N3CCC(NC(=O)c4cc5ccccc5s4)C3)n2)cc1` (centres unmarked) [GSK1379738] was 11%; that for `COc1ccc2cc(-c3nc(-c4ccccc4C(C)C)[nH]c3-c3ccncc3)ccc2c1` [SB-660566] was 8%.
For `CC[C@@H]1CO[C@H](C(=O)Nc2ccccc2)CN1c1cc(-c2ccc3c(N)n[nH]c3c2)nc(NC)n1` [GSK2376236], the “%Inh” value worked out at 5%.
On the same count and under the same terms, the value for `Cc1ccc(NC(=O)c2ccc(Cl)cc2)cc1-c1ccc(C(=O)Nc2ccncc2)cc1` [GSK1398467] was 0%; that for `COc1cccc(NC(=O)Nc2ccc(C)c(-c3ccc(C(=O)Nc4ccncc4)cc3)c2)c1` [GSK1398474] was 0%; that for `COc1ccc(CSc2nnc(-c3ccc4c(c3)CCO4)o2)cc1` was 1%.
With `Cc1cccc2c(-c3ccncn3)c(-c3ccc(F)cc3)nn12` [GW515532], the “%Inh” value amounted to 0%.

The subject of the next assay is CAMKK2. The settings on record: concentration: 1 μM, replicates: in singlicate; n = 1.
Turning to `Cc1ccc(NC(=O)Nc2ccc(Cl)c(C(F)(F)F)c2)cc1-c1ccc(C(=O)Nc2ccncc2)cc1` [GSK1398470], the “%Inh” value came out at 0%.
Still for that read-out and setting: next, `FC(F)(F)c1ccccc1-c1cc(-c2c[nH]nc2-c2ccccn2)ccn1` [GW679396]: 21%.
As for `COC(=O)c1cccc(NC(=O)NC2CCN(c3ccnc(Nc4ccc(F)cc4)n3)C2)c1` (centres unmarked) [GSK1379725], the “%Inh” value amounted to 0%.
On the same count and under the same terms, next, `Fc1ccc(-c2nn3cccc(F)c3c2-c2ccncc2)cc1` [GW475620]: 5%.
Consider `Cc1ccc(NC(=O)Nc2ccc(Cl)cc2)cc1-c1ccc(C(=O)Nc2ccncc2)cc1` [GSK1398472], for which the “%Inh” value was 0%.
Take `COC(=O)C(Cc1ccccc1)NC(=O)NC1CCN(c2ccnc(Nc3ccc(F)cc3)n2)C1` (centres unmarked) [GSK1379714]: the “%Inh” value turned out to be 9%.
On the same count and under the same terms, next, `COc1ccc(Nc2nccc(NCCNC(=O)Nc3cc(C)ccc3C)n2)cc1` [GSK1379899]: 0%; `Fc1ccc(-c2nc3n(c2-c2ccncc2)CCS3)cc1` [GI98581]: 0%.
On to `CC(=O)c1cccc(NC(=O)NC2CCN(c3ccnc(Nc4ccc(F)cc4)n3)C2)c1` (centres unmarked) [GSK1379710], for which the “%Inh” value amounted to 24%.
Turning to `Cc1ccc(-c2nc(Nc3ccncc3)c3ccccc3n2)s1` [GSK189015], the “%Inh” value is given as 7%.
Regarding `O=c1cc(N2CCOCC2)nc2n(Cc3cccc(Cl)c3Cl)c3ccccc3n12` [GSK2299009], the “%Inh” value is on record as 29%.
Regarding `Cc1ccccc1Cn1ccn2c(=O)cc(N3CCOCC3)nc12` [GSK2269905], the “%Inh” value stood at 31%.
On to `O=C(Nc1n[nH]c2nc(-c3cccs3)c(Br)cc12)C1CCCC1` [SB-743341], for which the “%Inh” value amounted to 0%.
`Cn1cncc1-c1cc2c(Nc3ccc(OCc4ccccc4)cc3)ncnc2cn1` [GW281179]: the “%Inh” value is listed as 32%.
Regarding `CNc1nc(-c2ccc3c(N)n[nH]c3c2)cc(N2C[C@@H](C(=O)NC3CCCCC3)OC[C@H]2C)n1` [GSK2375584], the “%Inh” value stood at 35%.
Regarding `COc1cccc(C2=C(Nc3cc(Cl)c(O)c(Cl)c3)C(=O)NC2=O)c1` [SB-390767], the “%Inh” value worked out at 0%.
The same measure, in the same setting: the value for `Cn1cnc2c(N)ncnc21` [SKF-97623] was 0%; that for `O=c1cc(N2CCOCC2)nc2n(Cc3ccccc3F)ccn12` [GSK2297428] was 3%; that for `COc1ccc(-c2coc3ccc(-c4nnc(C)o4)cc23)cc1` was 16%.
Turning to `Cc1ccccc1-c1cc(-c2c[nH]nc2-c2ccccn2)ccn1` [GW680061], the “%Inh” value was found to be 0%.
Same read-out and setting: next, `Nc1cccc(-c2ccc3c(N)n[nH]c3c2)n1` [GSK2192730]: 22%; `CNC(=O)c1ccc(C)c(-n2c(C)cc(OCc3ccc(F)cc3F)c(Br)c2=O)c1`: 1%; `O=C(Nc1n[nH]c2nc(-c3ccco3)c(Br)cc12)C1CCN(Cc2ccccc2)C1.O=C(O)[C@H](O)[C@@H](O)C(=O)O` (centres unmarked) [SB-742034]: 25%.
With `NS(=O)(=O)c1cccc(N/C=C2\C(=O)Nc3ccc(S(=O)(=O)Cc4c(Cl)cccc4Cl)cc32)c1` [GSK398099], the “%Inh” value amounted to 60%.
`c1ccc(-c2ccnc3[nH]ccc23)cc1` [SB-693578]: the “%Inh” value came out at 11%.
As to `CNc1nc(-c2ccc3c(N)n[nH]c3c2)cc(N2C[C@@H](C(=O)Nc3ccccc3)CC[C@H]2C)n1` [GSK2298859], the “%Inh” value is given as 29%.
With `COC(=O)c1cccc(NC(=O)NC2CCN(c3ccnc(Nc4ccc(OC)cc4)n3)C2)c1` (centres unmarked) [GSK1379746], the “%Inh” value turned out to be 0%.
Regarding `COc1ccc(Nc2nccc(-c3ccc(NC(=O)c4cc5cc(F)ccc5[nH]4)cc3)n2)cc1` [GSK1229496], the “%Inh” value is on record as 17%.
Take `Cl.Cl.Cl.N#Cc1ccc(CCNc2nccc(-c3cccc(CN4CCNCC4)c3)n2)cc1` [GSK2137462]: the “%Inh” value came out at 22%.
As for `O=C(Nc1n[nH]c2cc(-c3ccsc3)ccc12)C1CC1` [SB-732932], the “%Inh” value came out at 0%.
Consider `COc1ccc(Nc2nccc(N3CCC(NC(=O)c4cc5ccccc5s4)C3)n2)cc1` (centres unmarked) [GSK1379738], for which the “%Inh” value is 2%.
The same measure, in the same setting: next, `COc1ccc2cc(-c3nc(-c4ccccc4C(C)C)[nH]c3-c3ccncc3)ccc2c1` [SB-660566]: 0%; `CC[C@@H]1CO[C@H](C(=O)Nc2ccccc2)CN1c1cc(-c2ccc3c(N)n[nH]c3c2)nc(NC)n1` [GSK2376236]: 22%.
Consider `Cc1ccc(NC(=O)c2ccc(Cl)cc2)cc1-c1ccc(C(=O)Nc2ccncc2)cc1` [GSK1398467], for which the “%Inh” value is listed as 5%.
In the case of `COc1cccc(NC(=O)Nc2ccc(C)c(-c3ccc(C(=O)Nc4ccncc4)cc3)c2)c1` [GSK1398474], the “%Inh” value worked out at 19%.
As for `COc1ccc(CSc2nnc(-c3ccc4c(c3)CCO4)o2)cc1`, the “%Inh” value was 15%.
Turning to `Cc1cccc2c(-c3ccncn3)c(-c3ccc(F)cc3)nn12` [GW515532], the “%Inh” value is recorded as 0%.
